Source: PubChem BioAssay AID2102 (Southern Research Specialized Biocontainment Screening …, 2009)
The campaign covered roughly 1,100 compounds. About 210 (19%) were called active. The rule behind the calls is not given here. Not all results are given here. Measured potencies and affinities stand elsewhere.

Assay: cell viability loss from selected hits – cytotoxicity control for SV40 T antigen inhibitor project, dose response (AID 2102);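 note: cells exposed to compounds for 72 hours; 100% = mean of untreated cell control wells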
Conditions: Host cell viability cytotoxicity counter-screen; series mostly up to 50 µM; viability: at the top concentration
In the case of `COc1cc(SC)ccc1C(=O)N1CCN(Cc2ccccc2)CC1`, the “viability” value is reported as 88.4% (inactive). For `COc1cc(SC)ccc1C(=O)N1CCN(c2ccc(O)cc2)CC1`, the “viability” value was 97.8% (inactive). In the case of `Cc1ccc(C)c(S(=O)(=O)Nc2ccc(O)cc2)c1`, the “viability” value is reported as 87.3% (inactive). In the case of `Oc1ccc2c(c1)oc1cc(O)ccc12`, the “viability” value is reported as 101% (inactive). In the case of `O=c1oc2cc(O)ccc2c2ccccc12`, the “viability” value is reported as 95.3% (inactive). In the case of `OC1CCN(C(=S)Nc2ccc(Nc3ccccc3)cc2)CC1`, the “viability” value is reported as 91.4% (inactive). For `CN1CCN(c2nc(Nc3ccc(O)cc3)nc3ccccc23)CC1`, the “viability” value was 89.4% (inactive). For `OCCNc1nc(Nc2ccc(O)cc2)nc2ccccc12`, the “viability” value was 86.5% (inactive). In the case of `Cc1ccc2oc(=O)c(/C=C(\O)C(C)(C)C)nc2c1`, the “viability” value is reported as 87% (inactive). For `COc1ccc(N2CCN(C(=O)NC3CC(=O)N(c4ccc(OC)cc4)C3)CC2)cc1` (centres undefined), the “viability” value was 86% (inactive). In the case of `COc1cc2c(cc1NC(=S)Nc1ccccc1C)oc1ccccc12`, the “viability” value is reported as 96.6% (inactive). With `CNC(=S)N1CCN(c2ccc(OC)cc2)CC1` the “viability” value was 100% (inactive). In the case of `COc1ccc(CNC(=S)N/N=C/c2ccc(O)c(OC)c2)cc1`, the “viability” value is reported as 96.2% (inactive). With `COc1ccc(NC2CCCN(C(=O)c3ccc(OC)o3)C2)cc1` (centres undefined) the “viability” value was 99.9% (inactive). In the case of `COc1cc(/C=N/NC(=O)CC#N)cc(Br)c1O`, the “viability” value is reported as 142% (inactive). For `COc1ccc(N2C(=O)CC(Sc3n[nH]c(-c4cccc(C)c4)n3)C2=O)cc1` (centres undefined), the “viability” value was 98.2% (inactive). With `CC1=C(C#N)c2nc(N)c(C#N)c(C)c2/C1=C\c1ccc(-c2ccccc2C(=O)O)o1` the “viability” value was 112% (inactive). In the case of `COc1cc(/C=C2\N=C3CCCCCN3C2=O)ccc1O`, the “viability” value is reported as 96.3% (inactive). With `O=c1/c(=C\c2cc([N+](=O)[O-])cc([N+](=O)[O-])c2O)sc2nc3ccccc3n12` the “viability” value was 92.6% (inactive). In the case of `O=C1C=C(Nc2ccc(O)cc2)CC(c2ccco2)C1` (centres undefined), the “viability” value is reported as 100% (inactive). In the case of `O=C(O)/C=C/c1ccc(O)cc1`, the “viability” value is reported as 104% (inactive). With `COc1cc(-c2nc(=S)[nH][nH]2)cc(OC)c1OC` the “viability” value was 111% (inactive). For `C=CCn1c(CNc2ccccc2)nnc1SCC(=O)N/N=C/c1ccc(O)cc1O`, the “viability” value was 80.3% (inactive). In the case of `O=C(N/N=C/c1ccc(O)cc1)c1csc2ccccc12`, the “viability” value is reported as 112% (inactive). With `CCCn1c(=O)c2ccccc2n2c(=S)[nH]nc12` the “viability” value was 85.2% (inactive). With `CNC(=S)Nc1ccc(Nc2ccccc2)cc1` the “viability” value was 87.8% (inactive). For `NC(=O)Nc1ccc(Nc2ccccc2)cc1`, the “viability” value was 95.5% (inactive). With `O=[N+]([O-])c1cccc(S(=O)(=O)N/N=C/c2ccc(O)cc2)c1` the “viability” value was 101% (inactive). For `O=C(CN1C(=O)/C(=C/c2ccco2)SC1=S)Nc1ccc(C(=O)O)c(O)c1`, the “viability” value was 117% (inactive). For `COc1cc2c(cc1OC)C[N+](C)(C)CC2`, the “viability” value was 106% (inactive). In the case of `COc1cc(/C=N/Nc2nncn2/N=C/c2ccc(O)c(OC)c2)ccc1O`, the “viability” value is reported as 81.7% (inactive). With `N#CC1=C(N)NC(=S)C(C(N)=O)C1c1ccccc1F` (centres undefined) the “viability” value was 101% (inactive). For `CCOc1cc(N2CCOCC2)c(OCC)cc1NC(C)C(=O)N1CCC(C)CC1` (centres undefined), the “viability” value was 85% (inactive). For `CCNC(=S)Nc1cc(OCC)c(N2CCOCC2)cc1OCC`, the “viability” value was 111% (inactive).
